In the library only some 2.7% were active in any assay of this set; here they are far more common.
PP5 inh = blocks human protein phosphatase 5 activity; P53041; purified PP5c, OMFP substrate fluorescence; inhibition, % at 6.7 µM; actives 0.18% (n = 320,000); AID 1987;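 active = inhibition above the campaign's mean inhibition across all tested compounds plus 3 SD, cut at about 9.5% in these data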;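 note: 0% = DMSO only and 100% = 100 µM cantharidin control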
TMEM16A act = activates or potentiates the mouse TMEM16A chloride channel. AID 623877. Q8BHY3. actives 0.3% (n = 340,000). HEK293 TMEM16A/YFP-H148Q/I152L, iodide quench fluorescence; active compounds read low. B-score at 10 µM;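 active = fluorescence-ratio B-score plate-corrected deviation score at least 3 library SD below zero, with starting fluorescence score within 5 deviations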;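 note: channel opened by trigger with iodide after compound preincubation; score built on the fluorescence ratio of max minus min over baseline; more negative score means more quench and so TMEM16A activation or potentiation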
PREPL inh = human PREPL enzyme inhibition; actives 0.68% (n = 320,000); Q4J6C6; AID 2751; inhibition, % at 5.96 µM; recombinant PREPL, fluorescence polarization activity-based probe; in the data active = inhibition above about 43%;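 note: 0% = enzyme with DMSO and 100% = wells lacking enzyme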
Target sequence (Q4J6C6 whole entry, looked up): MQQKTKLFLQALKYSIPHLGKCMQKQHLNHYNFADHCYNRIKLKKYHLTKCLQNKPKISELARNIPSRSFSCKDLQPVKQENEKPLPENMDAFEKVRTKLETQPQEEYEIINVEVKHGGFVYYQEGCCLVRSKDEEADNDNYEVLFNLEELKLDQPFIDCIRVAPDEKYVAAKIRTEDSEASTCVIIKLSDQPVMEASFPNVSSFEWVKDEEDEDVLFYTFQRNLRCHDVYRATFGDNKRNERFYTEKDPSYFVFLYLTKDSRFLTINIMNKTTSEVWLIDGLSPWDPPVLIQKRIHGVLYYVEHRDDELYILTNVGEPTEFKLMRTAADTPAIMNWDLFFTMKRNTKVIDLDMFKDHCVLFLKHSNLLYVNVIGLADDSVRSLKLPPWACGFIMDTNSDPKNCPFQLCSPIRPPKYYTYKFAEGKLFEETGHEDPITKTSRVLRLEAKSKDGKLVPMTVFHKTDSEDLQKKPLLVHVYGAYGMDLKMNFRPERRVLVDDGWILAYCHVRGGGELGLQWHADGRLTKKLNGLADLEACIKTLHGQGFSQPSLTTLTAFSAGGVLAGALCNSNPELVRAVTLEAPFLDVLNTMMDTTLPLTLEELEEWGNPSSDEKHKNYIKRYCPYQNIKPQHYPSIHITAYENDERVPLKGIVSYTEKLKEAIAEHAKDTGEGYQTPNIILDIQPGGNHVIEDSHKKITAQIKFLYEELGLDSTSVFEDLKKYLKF
PP1 counter = blocks human PP1-alpha phosphatase, a PP5 counter-screen; P62136; purified PP1alpha, OMFP fluorescence; inhibition, % at 6.7 µM; actives 0.9% (n = 320,000); AID 2235;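 active = inhibition above the mean inhibition of all tested compounds plus 3 SD, computed separately for each screening campaign, cut at about 15% in these data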
TMEM16A inh = inhibitors of mouse TMEM16A calcium-activated chloride channel. Q8BHY3. HEK293 TMEM16A/YFP iodide influx fluorescence, ionomycin. normalized B-score (activity score, 25-100; higher = stronger inhibition) at 10 µM. actives 1.2% (n = 310,000). AID 588511;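 active = ratio plate-corrected score three or more library SD toward inhibition, starting fluorescence score within five deviations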;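 note: score derived from kinetic fluorescence span divided by baseline fluorescence per well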
DNA FID counter = displaces DNA intercalator in HCV helicase counter-screen. DNA fluorescent intercalator displacement, fluorescence. inhibition, % at 7.9 µM. actives 0.17% (n = 290,000); in the data active = inhibition above about 37%;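 note: 0% = vehicle and 100% = reference compound; higher means more ethidium bromide displaced from hairpin DNA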
Starred values were filed as active, the others as inactive; i = inactive; / = no result given.

SMILES	PP5 inh	TMEM16A act	PREPL inh	PP1 counter	TMEM16A inh	DNA FID counter
CN(Cc1cccc(-n2cccn2)c1)C(=O)CCc1nnc(C2CCCCC2)o1	0	-6.4*	0	7	i	-40
O=C(NCC1OCCc2ccccc21)c1ccc(NC(=O)c2cccc(Br)c2)cc1 (stereo unspecified)	2	i	-7	-3	i	-4
O=C(Cc1ccccc1F)Nc1nc(-c2ccc(F)cc2)cs1	7	i	-35	4	25*	-7
CCCCOc1ccc(S(=O)(=O)Nc2cc(OC)ccc2OC)cc1	3	i	19	7	25*	-6
Cc1cc(C(=O)OCC(=O)Nc2ccccc2C#N)c(C)o1	/	i	/	/	/	/
CCN(CC)Cc1cc(Nc2ccnc3cc(Cl)ccc23)ccc1O	-2	i	23	5	i	69*
CCN(CC)C(=O)CC(c1ccc(OC)cc1)c1c(O)cc(OC)cc1OC (stereo unspecified)	-1	-9.9*	-4	-7	i	/
CC[C@H](C)[C@H](NC(=O)OCc1ccccc1)C(=O)OCC(=O)N1CCN(c2ccc(F)cc2)CC1	/	i	/	/	/	/
N#CC(C#N)=C(Nc1ccc(F)cc1)SCc1cccc(F)c1	4	i	11	4	25*	-4
CN(C)S(=O)(=O)c1cccc(NC(=O)c2ccc(COc3ccccc3)cc2)c1	3	i	-7	0	25*	-10
O=C(Nc1ccccc1N1CCN(C(=O)c2ccc(Cl)cc2)CC1)c1ccc(Br)cc1	2	i	-17	16*	i	-22
CN(C)c1ncc(S(=O)(=O)c2ccc(Cl)cc2)c(-c2ccc(Cl)cc2Cl)n1	1	-7.7*	7	0	i	-4
COc1ccc(OC)c(Nc2cc(C(=O)NCCCN3CCOCC3)c3ccccc3n2)c1	1	i	21	-3	i	41*
Cc1cc(Cl)ccc1OCC(=O)Nc1nc(-c2cccnc2)cs1	-1	i	0	2	i	-1
COc1ccc(/C=C/C(=O)NC(C)CCc2ccccc2)cc1OC (stereo unspecified)	2	i	12	-1	i	-13
CC1CC(C)(C)NC2(CCCC2)N1 (stereo unspecified)	/	i	/	/	/	/
CN1CCN(S(=O)(=O)c2cccc(C(=O)N(C)Cc3cccs3)c2)CC1	-3	i	4	-7	/	/
O=c1[nH]ncn2cccc12	-5	i	3	10	100*	0
Cc1ccc(-c2nn(-c3ccc(F)cc3)cc2C(=O)N2CCN(C3CCS(=O)(=O)C3)CC2)cc1 (stereo unspecified)	0	-37*	0	-3	/	/
O=C(Nc1ccc(Cl)c(Cl)c1)Nc1nc(-c2ccccc2)cs1	3	i	11	4	i	3
O=C(NCC1CCCO1)c1ccccc1-c1nc(-c2ccc(F)cc2)no1 (stereo unspecified)	3	i	5	-3	100*	-10
Cn1c(O)c(C=Nc2ccc(N3CCOCC3)cc2)c(=O)n(C)c1=S	/	-4.8*	/	/	/	-1
Cc1cc(C)c2nc(NNC(=O)c3ccc(S(=O)(=O)N4CC(C)CC(C)C4)cc3)sc2c1 (stereo unspecified)	5	i	4	16*	i	-21
Cc1cc2c(s1)c1cnn(-c3ccccc3)c(=O)c1n2C	/	/	15	/	/	/
COc1ccc(-c2nc(CN3CCC(C(=O)N4CCOCC4)CC3)c(C)o2)cc1C	-1	i	20	2	i	4
SMILES	PP5 inh	TMEM16A act	PREPL inh	PP1 counter	TMEM16A inh	DNA FID counter
Cc1ccc(C)c(OC(=O)c2cccnc2)c1	1	i	0	-4	i	-3
COc1ccc(/C=N/NC(=O)c2cc(Br)ccc2O)cc1Cn1cc(Cl)cn1	2	i	2	5	100*	-10
COc1cc([N+](=O)[O-])cc(/C=C2/SC(=S)N(Cc3ccccc3)C2=O)c1O	5	i	-71	15*	i	41*
O=c1[nH]cc(S(=O)(=O)Nc2ccc3c(c2)OCO3)c(=O)[nH]1	2	i	5	-3	i	/
COc1ccc2c(c1)[C@H]1[C@H](CO2)[C@H](c2ccccc2)[C@]2(C)C(=O)N(CC3CCCO3)CC(=O)N12 (stereo partly specified)	0	i	5	-1	/	/
Clc1ccccc1Sc1ccc(-c2ccccn2)s1	0	i	-7	2	i	-4
COc1ccc(CNC(=O)Cc2c(C(=O)O)[nH]c3ccccc23)cc1	2	i	20	-4	i	-10
CC(=O)OCC(=O)C1(O)CCC2C3CCC4C(OC(C)=O)C(=O)CCC4(C)C3C(=O)CC21C (stereo unspecified)	/	i	/	/	/	/
CCCNc1nc2c(c(=O)[nH]c(=O)n2C)n1Cc1cccc(Br)c1	2	-5.8*	-1	2	i	-1
Cc1ccc(NC(=O)C(=O)Nc2ccc(C)cn2)nc1	0	i	-2	-3	i	-1
COCCOC(=O)c1c(C)oc2ccc(NS(=O)(=O)c3ccccc3)cc12	2	i	-6	5	i	-18
COc1ccc(N2CCN(C(=O)c3ccc4c(c3)NC(=O)C(CSCc3cccc(F)c3)N4)CC2)cc1 (stereo unspecified)	3	/	31	33*	i	-21
Cc1ccc(S(=O)(=O)NNC(=O)Nc2ccc([N+](=O)[O-])cc2)c(C)c1	3	i	-13	-1	i	7
CCN(CC)CCNc1ccnc2cc(Cl)ccc12	3	i	5	-4	i	48*
CCCCc1cc(O)c(CCCC)c(O)c1	4	i	18	0	100*	-3
CCC(=O)N1c2ccc(S(=O)(=O)CCC(=O)Nc3nccs3)cc2CC1C (stereo unspecified)	0	-8.9*	11	-4	i	4
N#CC1=C(N)Oc2cc(O)c(Cl)cc2C1c1cccnc1 (stereo unspecified)	/	-5.2*	/	/	i	-6
O=S(=O)(Nc1cc(S(=O)(=O)N2CCOCC2)ccc1O)c1ccc2c(c1)OCCCO2	-1	-22*	-1	-1	/	/
Cc1ccc(C(=O)NCc2cccnc2)cc1S(=O)(=O)N1CCCCCC1	-1	i	-2	-5	i	-22
O=C(/C=C/c1ccc(Br)cc1)NC(=O)c1ccccc1O	1	i	1	-3	i	2
COc1cc(/C=N/NC(=O)c2cncc(Br)c2)cc([N+](=O)[O-])c1O	4	i	12	17*	i	-6
CCOc1cc(/C=C(\C#N)c2[nH]nc(N)c2C#N)ccc1O	4	i	52*	-3	i	2
